ALDH1A1 inh = qHTS Assay for Inhibitors of Aldehyde Dehydrogenase 1 (ALDH1A1); 220,000 tested, 7.3% active; Purified ALDH1A1, NADH fluorescence, propionaldehyde substrate; Aldehyde dehydrogenase 1A1 (Homo sapiens), P00352; Potency, µM (series often up to 75.3 µM), without a hit: top-dose activity, negative = inhibition, hits mostly inhibitors;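 further: potency means the concentration at half of the fitted maximal effect; plate controls were no enzyme wells and a reference inhibitor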
Lamin A splicing = qHTS Assay for Modulators of Lamin A Splicing. HeLa LMNA splicing GFP/RFP minigene ratio, 48 h. Potency, µM (doses to about 46.1 µM), without a hit: at the top dose ratio change, negative = inhibition, actives largely listed as inhibitors. 200,000 tested, 0.01% active. AID 1487, 2009; active means well fitted inhibition curve with a large enough effect in the signal ratio, with a control signal flat, not every such curve was filed as active; inconclusive means small, poorly fitted or top-dose-only effect, or effect the other way, or a change in a side signal; the % refers to the signal ratio; further: potency means the concentration at half of the fitted maximal effect
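S3 HeLa stable clones carrying a lamin A-EGFP splicing minigene plus DsRed2 were seeded at 600 cells/well in Opti-MEM with 2% FBS, pin-dosed and incubated 48 h at 37°C. Acumen cytometry (488 nm) gave the GFP/RFP total-intensity ratio.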
ALOX12 inhib = qHTS Assay for Inhibitors of 12-hLO (12-human lipoxygenase); Polyunsaturated fatty acid lipoxygenase ALOX12 (Homo sapiens), P18054; purified 12-hLO, xylenol orange hydroperoxide absorbance; Potency, µM (top dose mostly 57.1 µM), for the others: top-dose activity change, negative = inhibition, hits mostly inhibitors; 150,000 tested, 0.12% active; AID 1452, 2008; active means well fitted inhibition curve with a large enough effect; inconclusive means small, poorly fitted or top-dose-only effect; further: potency means the concentration at half of the fitted maximal effect; nearly all actives have a fitted effect of over 55% in size
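Hydroperoxide output read as Fe(III)-xylenol orange absorbance, 573-to-405 nm ratio, after 30 min reaction with 40 uM arachidonic acid. Enzyme: 150 nM purified human 12hLO, 15 min compound preincubation; 25 mM Hepes pH 7.0, room temperature.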
PNC inhibitor = High Content Assay for Compounds that inhibit the Assembly of the Perinucleolar Compartment; PC3M PTB-GFP, PNC prevalence imaging, 16 h; hits give low values; activity change (PNC), negative = inhibition, % at 10 µM; 140,000 tested, 3.1% active; AID 2417, 2010;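 active means readout at or below -70, meaning at least 70% loss of cells showing the perinucleolar compartment, a nuclear body marking cancer cells; inconclusive means readout between -30 and a set limit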;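 further: plate controls were DMSO wells for no effect and camptothecin positive control wells for full effect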
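PC3M cells stably expressing PTB-GFP, 750–1000 cells/well, treated 16 h at 37 °C with compound (23 nl of library stock), in duplicate. After paraformaldehyde fixation and Hoechst stain, imaged at 20x; PNC prevalence scored by image analysis.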
HPGD block = qHTS Assay for Inhibitors of HPGD (15-Hydroxyprostaglandin Dehydrogenase) | 15-hydroxyprostaglandin dehydrogenase [NAD(+)] (Homo sapiens), P15428 | purified HPGD, NADH fluorescence kinetic, PGE2 substrate | Potency, µM, inactives show top-dose activity change, negative = inhibition, actives largely listed as inhibitors | 150,000 tested, 4.3% active | AID 894, 2007; further: potency means the concentration at half of the fitted maximal effect
Target sequence (P15428 whole entry, looked up): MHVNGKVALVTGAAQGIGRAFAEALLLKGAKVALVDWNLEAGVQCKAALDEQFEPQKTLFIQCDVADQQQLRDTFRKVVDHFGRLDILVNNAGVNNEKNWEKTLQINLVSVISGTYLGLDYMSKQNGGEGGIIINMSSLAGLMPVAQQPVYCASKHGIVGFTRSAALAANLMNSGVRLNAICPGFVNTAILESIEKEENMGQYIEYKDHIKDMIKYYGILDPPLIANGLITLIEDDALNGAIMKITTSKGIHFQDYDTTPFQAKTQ
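20 nM HPGD preincubated 15 min at room temperature with compound in 50 mM Tris-HCl pH 8, 0.01% Tween 20. Started with 1 mM NAD+ and 30 uM prostaglandin E2; NADH fluorescence (360/450 nm) read 5 times over 30-s intervals, last minus first.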
Active calls of the source: *; ? = inconclusive; · = no result given; [ ] = remark or other dose. Sampled rows, rich in hits. Any-hit rate of the full collection: about 10%. Unless noted, the call rests on the fitted dose curve; in most records, active means well fitted inhibition curve with a large enough effect (not every such curve was filed as active); inconclusive means small, poorly fitted or top-dose-only effect, or another doubt; inactive means no such curve, though single readings can be large or run the other way. Unless noted, on the % scale 0 is the no-effect control and ±100 the full control effect.

SMILES	ALDH1A1 inh	Lamin A splicing	ALOX12 inhib	PNC inhibitor	HPGD block
COC(=O)[C@@]1(C)C[C@@H]1[C@@H](NC(=O)[C@@]1(C)C[C@@H]1[C@@H](NC(=O)[C@@]1(C)C[C@@H]1[C@@H](NC(=O)[C@@]1(C)C[C@@H]1[C@@H](NC(=O)OCc1ccccc1)c1ccccc1)c1ccccc1)c1ccccc1)c1ccccc1	3%	·	2%	·	-2%
O=C(NC1CCCc2ccccc21)C1CCN(S(=O)(=O)c2cccc3nonc23)CC1 (stereo unspecified)	32µM*	9%	5%	24	-2%
Oc1ccccc1/C=N/Nc1ccnc(SCc2ccccc2)n1	-2%	-7%	5%	?	28µM*
COc1ccc(CNC(=O)CCC2N=C3c4ccccc4N=C(SCc4ccc(F)cc4)N3C2=O)cc1 (stereo unspecified)	·	11%[46 µM]	·	·	·
CCCCC(=O)Nc1cccc(NC(=S)NC(=O)C(C)C)c1	-1%	-10%	-5%	44	-5%
Cc1ccc(-n2ncc(C(=O)NC3CCCC3)c2C2CCN(C(=O)OC(C)(C)C)CC2)c(C)c1	·	11%[46 µM]	·	·	·
CCOc1ccc(NC(=O)CCNS(=O)(=O)c2ccc3c(c2)CCCC(=O)N3)cc1	·	19%[46 µM]	·	·	·
CC(C)(C)C1CCc2sc(-c3nnc(CCl)o3)cc2C1 (stereo unspecified)	22µM*	-15%[46 µM]	·	·	·
Cc1ccc(CNC(=O)c2ccc3c(c2)nc2n3CCCC2)cc1	·	-2%[46 µM]	·	·	·
Nc1nc(CN2CCN(Cc3ccc4c(c3)OCO4)CC2)nc(Nc2ccccc2)n1	-13%	-10%	1%	-129*	-7%
CN1CCN(S(=O)(=O)c2cc([N+](=O)[O-])ccc2N2CCCCCC2)CC1	?	11%	-10%	17	-10%
Cc1nc(C)c(C(=O)C2=C(O)C(=O)N(CCCN(C)C)C2c2ccco2)s1 (stereo unspecified)	?	6%	-5%	-81*	-12%
CN(C)c1ccc(/C=N/NC(=O)c2ccc3nc[nH]c3c2)cc1	18µM*	·	·	·	·
CCSc1nnc(NC(=O)c2c(-c3ccccc3Cl)noc2C)s1	11µM*	1%	5%	-16	-26%
Cn1c(N/N=C/c2c[nH]c3ccccc23)nc2ccccc21	16µM*	?	?	15	?
O=c1c2c(nc3nc(Cc4ccccc4)[nH]n13)CCC2	-9%	3%	3%	-90*	-18%
CCCCS(=O)CC(COc1ccc(Cl)cc1)OC(=O)c1ccccc1 (stereo unspecified)	-11%	?	?	-119*	·
Fc1ccc([C@H]2CCNC[C@H]2COc2ccc3c(c2)OCO3)cc1	?	·	-8%	·	-4%
Cc1ccc(NC(=O)CSc2nc3ccc(NC(=O)CCc4ccccc4)cc3s2)cc1	·	15%[46 µM]	·	·	·
Cc1ccc(C(NC(=O)N2CCOCC2)C(Cl)Cl)cc1F (stereo unspecified)	20µM*	2%	0%	?	4%
COc1cccc(C2CC(c3c(F)cccc3Cl)n3nc(N)nc3N2)c1 (stereo unspecified)	4%	-8%	2%	-110*	-9%
CCOC(=O)c1c(-c2ccc(C)cc2)csc1NC(=O)C1CCCO1 (stereo unspecified)	?	?	-1%	-26	-16%
COc1ccc(S(=O)(=O)NCC2CCCN(C(=O)c3ccco3)C2)cc1 (stereo unspecified)	4µM*	·	·	·	·
COCCN1Cc2cccc(C(=O)Nc3cc(C)cc(C)c3)c2C1=O	?	4%	-3%	-85*	-26%
CCOC(=O)C(C(=O)NCCCN1CCOCC1)C1CCCCC1 (stereo unspecified)	1%	7%	2%	-100*	-8%
SMILES	ALDH1A1 inh	Lamin A splicing	ALOX12 inhib	PNC inhibitor	HPGD block
O=C1C=CC2=C3c4cc(O)c(O)cc4C[C@]3(O)COC2=C1	5%	·	-20%	·	16µM*
Fc1ccc(NC(=S)NC2CCN(Cc3ccccc3)CC2)cc1	14µM*	-2%[46 µM]	·	·	·
CCOc1ccc(NC2=C(OC)C(=O)c3ccccc3C2=O)cc1	3.2µM*	?	-15%	9	20µM*
Cc1cc(C(=O)CSc2nc3ccccc3c(=O)[nH]2)c(C)n1C	-4%	-2%	-5%	?	22µM*
CCOC(=O)C1=NN(c2ccccc2)C(=O)/C1=C\c1ccc(N(C)C)cc1	1.6µM*	-6%	-2%	-3	13µM*
Cc1cc(C)nc(-n2ncc3c2CC(c2ccccc2)CC3=O)n1 (stereo unspecified)	-23%	-10%	7%	16	28µM*
CC(C)Cc1csc(NC(=O)c2ccc(F)cc2)c1C(=O)O	3%	?	0%	56	25µM*
CC(=O)Nc1nonc1-c1nnc(SCC(=O)N(C)c2ccccc2)n1C	·	15%[46 µM]	·	·	·
Cc1ccc2[nH]c(=O)c(CN(Cc3cccs3)Cc3nnnn3Cc3ccccc3)cc2c1	14µM*	?	-4%	18	?
O=C(c1cccs1)N1CCN(Cc2ccccc2)CC1	6%	-5%	2%	-109*	1%
COc1ccc(CCNC(=O)CSc2nnc(Cc3csc(N)n3)n2C)cc1OC	13%	1%	-7%	-95*	4%
Cc1ccccc1OCC(=O)NNC(=O)CCN1C(=O)c2ccccc2C1=O	-4%	·	·	·	·
CCOC(=O)Cn1nnnc1CN(CCc1ccccc1)Cc1cc2cc(CC)ccc2[nH]c1=O	?	5%	-11%	19	-5%
COC(=O)CCCCC1SCC(NC(=O)OC)C1NC(=O)OC (stereo unspecified)	0%	11%	2%	-86*	-10%
Cc1cccc(Cn2cnc3c(nnn3Cc3ccc(Cl)cc3)c2=O)c1	18%	2%	-13%	60	13µM*
Cc1ccc(Cl)cc1N1CCN(C(=O)c2c(C)oc3ncnc(N4CCCCC4)c23)CC1	·	-14%[46 µM]	·	·	·
COc1cc(/C=N/NC(=O)c2ccccc2)ccc1O	-9%	·	·	·	·
c1ccc2c(c1)nnn2Cc1nnc2sc(-c3ccc4c(c3)OCCO4)nn12	?	7%	0%	19	?
Cc1ccc(CNC(=O)CN2N=C(c3ccc(C)cc3)CCC2=O)cc1	·	-8%[46 µM]	·	·	·
CC(=O)Nc1ccc(N(C(=O)CNC(=O)c2ccco2)C(C(=O)NCc2ccco2)c2ccccc2F)cc1 (stereo unspecified)	7.9µM*	·	·	·	·
Cc1cccn2c(=O)cc(COc3cccc(NC(=O)COc4ccccc4)c3)nc12	·	-3%[46 µM]	·	·	·
Cc1c(C(=O)N2CCC(C)CC2)c(S(=O)(=O)N2CCN(c3ccc(Cl)cc3)CC2)c(C)n1C	·	-3%[46 µM]	·	·	·
